Test systems include T-47D breast; BT-549 breast; MDA-MB-435 melanoma; SW-620 colon; HCT-116 colon; KM12 colon.
Assay in all cases: NCI-60 one-dose screen, 48 h (100 = growth as untreated, 0 = no growth, -100 = all killed)
Common to all, as to settings: 10 µM

Another assay deals with HCC-2998 colon. The protocol:
Growth inhibition of the HCC-2998 human tumor cell line is measured as a screen for anti-cancer activity. Cells are grown in 96 well plates and exposed to the test compound for 48 hours. Compounds are tested at a single concentration, which is 10^-5 M for most compounds. The reported endpoint is percent growth (GI% or GIPRCNT), where numbers from 0 - 100% represent growth inhibition, and numbers from -100% - 0 represent cell death. For example, a value of 40 represents 60% growth inhibition. A value of 0 means no net growth occurred over the course of the experiment. A value of -40 indicates 40% of cells at the beginning of the experiment died by the end of the experiment. A value of -100 means all cells are dead at the end of the experiment.
NCI-60 Human Tumor Cell Lines Screen was performed using the standard one-dose NCI protocol, which is described in more detail at https://dtp.cancer.gov/discovery_development/nci-60/default.htm.
Compounds with GIPRCNT values below 10 were considered active. Activity score was based on GIPRCNT using the following formula: […]
Score is 0 for GIPRCNT values of 100 or above, 50 for GIPRCNT values of 0, and 100 for GIPRCNT values of -100.

Values joined by “and” are separate entries in the source; they are usually repeats but may differ in a detail not shown here. Identical values can stand only once. This is part of a sample that, as a whole, favours compounds with a hit. Of some 83,000 tested, about 20% had one in any assay.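 Note: values are percent growth. 100 is the growth of untreated cells, values between 100 and 0 indicate rising inhibition; between -100 and 0 indicates cell death.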 A structure can be active in one record and inactive in another. Active and inactive are the calls of the source.

`CC1=CC(=C(c2ccc(N)cc2)c2ccc(N)cc2)C=CC1=N`: the growth was 3.11% (active) and 11.3% (inactive) in the assay with T-47D breast; 5.57% (active) and 81.8% (inactive) with BT-549 breast; 13.6% (inactive) and 24% (inactive) with MDA-MB-435 melanoma; 17.2% (inactive) and 39.1% (inactive) in the assay on SW-620 colon; 14% (inactive) and 11.5% (inactive) in the assay on HCT-116 colon; 21.1% (inactive) and 48.1% (inactive) in the assay with HCC-2998 colon. Besides, the growth in the assay on KM12 colon was 0.202% (active) and 9.48% (active).
For `Cc1ccc(Sc2ccccc2N)cc1`, the growth with T-47D breast was 99.8% (inactive); in the assay on BT-549 breast, 89.8% (inactive); with MDA-MB-435 melanoma, 120% (inactive); in the assay on SW-620 colon, 58.3% (inactive); with HCT-116 colon it was 55.8% (inactive); in the assay with HCC-2998 colon it was 132% (inactive). Further, in the assay on KM12 colon, the growth is 102% (inactive).
As to `CN(C)CCOC1(Cc2ccc(Cl)cc2Cl)CCC(C(C)(C)C)CC1` (stereo not given), the growth was -21.2% (active) and -41.1% (active) with T-47D breast; 58.8% (inactive) and 24% (inactive) in the assay with BT-549 breast; 11% (inactive) and -57.6% (active) in the assay on MDA-MB-435 melanoma; -51.8% (active) and -57.6% (active) in the assay with SW-620 colon; 13.2% (inactive) and -81.3% (active) in the assay with HCT-116 colon; -92.9% (active) and -95.5% (active) with HCC-2998 colon. Further, in the assay on KM12 colon, the growth was 20.2% (inactive) and -46.6% (active).
Take `Cc1cc(N(CCOS(C)(=O)=O)CCOS(C)(=O)=O)ccc1C=Nc1ccc(-c2nc(Cc3ccccc3)sc2C)cc1`: the growth is 20.5% (inactive) in the assay with T-47D breast; 52.8% (inactive) in the assay on BT-549 breast; 63.2% (inactive) in the assay on MDA-MB-435 melanoma; 61.6% (inactive) in the assay with SW-620 colon; 63.4% (inactive) in the assay on HCT-116 colon; -28.3% (active) with HCC-2998 colon. Moreover, the growth in the assay on KM12 colon is 68.7% (inactive).
As to `C=C1C(=O)OC2CC1C(OC(C)=O)C/C(C)=C/CC/C(C)=C\CCC2(C)O` (stereo not given), the growth was 4.13% (active) with T-47D breast; -83.9% (active) with BT-549 breast; 18.6% (inactive) with MDA-MB-435 melanoma; 1.39% (active) with SW-620 colon; -64.7% (active) in the assay with HCT-116 colon; -51.2% (active) in the assay on HCC-2998 colon. For the same compound, in the assay on KM12 colon, the growth is 23.2% (inactive).
With `COc1ccc(C(=O)C(CN(C)C)CN(C)C)cc1`, the growth was 9.04% (active) in the assay with T-47D breast; 112% (inactive) in the assay with BT-549 breast; 36.8% (inactive) in the assay with MDA-MB-435 melanoma; -80.5% (active) with SW-620 colon; 4.91% (active) with HCT-116 colon; 109% (inactive) with HCC-2998 colon. Besides, the growth in the assay on KM12 colon was 108% (inactive).
Regarding `C#CCN(Cc1ccc2nc(N)[nH]c(=O)c2c1)c1ccc(C(=O)NC(CCC(=O)O)C(=O)O)cc1` (stereo not given), the growth was 76.9% (inactive) in the assay on BT-549 breast; 90.7% (inactive) in the assay with MDA-MB-435 melanoma; 61.8% (inactive) with SW-620 colon; 45.7% (inactive) in the assay on HCT-116 colon; 31.6% (inactive) in the assay on HCC-2998 colon; 70.2% (inactive) in the assay on KM12 colon.
For `O=[N+]([O-])c1cc[n+]([O-])cc1`, the growth in the assay on T-47D breast was 120% (inactive); in the assay on BT-549 breast it was 92.4% (inactive); in the assay with MDA-MB-435 melanoma, 112% (inactive); in the assay on SW-620 colon it was 99.3% (inactive); with HCT-116 colon, 107% (inactive); with HCC-2998 colon, 97% (inactive). For the same compound, in the assay on KM12 colon, the growth was 104% (inactive).

The values are drawn from PubChem BioAssay (NCI).
